Source: the supplement of paper PMC11732987, “Enantioselective OTUD7B fragment discovery through chemoproteomics screening and high-throughput optimisation” (Communications Chemistry, 2025)

Each compound was assayed against USP14 (UniProt P54578) (assay: log2 ratio of Biotin-Ahx-Ub-VS probe labelling (fragment/DMSO); higher = less target engagement (more negative = stronger competition), active = hit call of the paper (q ≤ 0.05, log2 ratio ≤ -1)). Details: compound concentration: 200 uM; treatment time: 3 h.
Procedure: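 Competitive ABPP in HEK293T cell lysate. Lysates were treated with each chloroacetamide fragment at 200 µM for 3 h, then with Biotin-Ahx-Ub-VS (0.5 µM, 1 h), NeutrAvidin-enriched and analysed by diaPASEF LC-MS/MS. Protein LFQ was median-normalised; average log2 ratio is fragment/DMSO from an unpaired t-test (n=3 treated, n=44 DMSO). Hits: q ≤ 0.05, log2 ratio ≤ -1, unique peptides ≥ 2.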

Sequence of USP14 (P54578 whole entry, the tested form may be a part): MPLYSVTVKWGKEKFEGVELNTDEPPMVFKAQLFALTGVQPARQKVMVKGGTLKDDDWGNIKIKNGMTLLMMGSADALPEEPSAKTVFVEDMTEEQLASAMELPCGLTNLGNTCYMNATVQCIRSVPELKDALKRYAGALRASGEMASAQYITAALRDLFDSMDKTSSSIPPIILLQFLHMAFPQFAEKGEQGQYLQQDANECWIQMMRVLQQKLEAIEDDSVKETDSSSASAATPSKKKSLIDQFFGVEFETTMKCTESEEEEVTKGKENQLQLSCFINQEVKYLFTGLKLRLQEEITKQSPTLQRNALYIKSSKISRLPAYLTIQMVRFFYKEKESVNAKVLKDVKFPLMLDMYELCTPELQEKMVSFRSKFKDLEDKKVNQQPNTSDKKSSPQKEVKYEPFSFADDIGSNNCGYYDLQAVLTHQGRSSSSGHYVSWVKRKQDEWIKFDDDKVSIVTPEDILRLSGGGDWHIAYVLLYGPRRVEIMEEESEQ

log2 ratio of Biotin-Ahx-Ub-VS probe labelling, inactive:
NC(=O)C1CCCCN1C(=O)CCl (configuration not stated) -0.15
O=C(CCl)N1CCOC(c2cccc(F)c2)C1 (configuration not stated) -0.3
Cl.O=C(CCl)N1CC(c2ccc(Br)cn2)C1 -0.592
O=C(CCl)Nc1ccc(F)cc1F -0.106
COc1ccc(C2CCCN2C(=O)CCl)c(OC)c1 (configuration not stated) -0.545
O=C(CCl)NCc1ccc(N2CCOCC2)c(F)c1 0.1
O=C(CCl)N1CCCCCC1c1ncon1 (configuration not stated) -0.087
